For 40 compounds, Potency and activity change, negative = lower viability results are on record in PubChem BioAssay (NCATS).

Results filed as inconclusive are left out. Entries that show only a call come without a potency. The source made the active and inactive calls. Calls come from the whole dose curve; tested in HEK293 reporter line.
Potency is the fitted concentration of half-maximal effect.

This experiment in a line: qHTS for Inhibitors of the Functional Ribonucleoprotein Complex (vRNP) of Lymphocytic Choriomeningitis Arenaviruses (LCMV): Viability assay - alamar blue signal for LCMV Primary Screen (AID 1347085). Note: nearly all actives have a fitted effect of over 80% in size. The following applies: alamar blue viability counter-screen, LCMV vRNP screen cells; series mostly up to 57.5 µM. A general note: In qHTS, concentration-response curves come from the screen itself.
In the case of `NC[C@@H]1O[C@@H](O[C@H]2[C@@H](O)[C@H](O[C@@H]3[C@@H](O)[C@@H](N)C[C@H](N)[C@H]3O[C@H]3O[C@H](CN)[C@@H](O)[C@@H](O)[C@H]3N)O[C@H]2CO)[C@H](N)[C@@H](O)[C@@H]1O`, the Potency result is “inactive”.

Turning to `O=C(O)c1cc(N(Cc2ccccc2O)Cc2ccccc2O)ccc1O`, the Potency entry was “inactive”.

Take `COc1ccc([C@H]2Cc3cccc(O)c3C(=O)O2)cc1O`: the Potency result was “inactive”.

Consider `COc1cc(/C=C2/C(=O)Nc3ccccc32)cc(OC)c1O`, for which the Potency entry was “inactive”.

Turning to `C/C=C(/C)C(=O)O[C@@H]1c2c(ccc3ccc(=O)oc23)O[C@@H]1C(C)(C)OC(C)=O`, the Potency entry was “inactive”.

Consider `COc1cc(C)c(C(=O)Oc2cc(C)c(C(=O)O)c(O)c2C)c(O)c1C`, for which the Potency entry is “inactive”.

On to `CCN1C[C@]2(CO)CC[C@H](OC)[C@@]34C5C[C@H]6[C@H](OC)C5[C@](O)(C[C@H]6OC)[C@@](O)(C(OC)C23)[C@@H]14` (stereo not given in full), for which the Potency result is “inactive”.

Take `CC1CCC(C(C)(C)S)C(=O)C1` (stereo not given): the Potency entry was “inactive”.

In the case of `CC1C(c2ccccc2)OC(=O)N1C` (stereo not given), the Potency result was “inactive”.

As for `COc1ccc(COC(C)=O)cc1`, the Potency result was “inactive”.

`Nc1nc(N)c2[nH]cnc2n1`: the Potency entry is “inactive”.

As to `C[C@@H](O)CCC[C@H](O)/C=C/[C@H]1[C@H](O)CC(=O)[C@@H]1C/C=C\CCCC(=O)O`, the activity change, negative = lower viability was -144% [at 5.82 µM] (inactive).

Take `COc1cc2c(cc1O)[C@@H]1Cc3cc(OC)c(OC)cc3C(C2)N1C`: the Potency entry was “inactive”.

Turning to `COc1ccc2ccc(=O)oc2c1CC(=O)C(C)C`, the Potency result was “inactive”.

Turning to `CCC/C=C/CO`, the Potency result was “inactive”.

With `O=C(O)CCC/C=C\C/C=C\C=C\[C@@H](O)C/C=C\CCCCCO`, the activity change, negative = lower viability is 9.51% [at 0.757 µM] (inactive).

Regarding `COc1c2c(nc3occc13)C(CC=C(C)C)(OC)C(=O)C=C2` (stereo not given), the Potency entry is “inactive”.

Take `CC(O)C(C)O` (stereo not given): the Potency entry is “inactive”.

On to `C[C@]12CCC3C(CC[C@H]4C[C@H](O)CC[C@]34C)C1C[C@H](O)[C@@H]2O` (stereo not given in full), for which the Potency entry was “inactive”.

In the case of `C=Cc1cc(OC)c2c(c1)c(=O)oc1c2cc(OC)c2c(O)ccc(C3OC(C)C(O)C(C)(O)C3O)c21` (stereo not given), the Potency result was “inactive”.

In the case of `Nc1nc(=O)n([C@H]2CSC(CO)O2)cc1F` (stereo not given in full), the Potency entry was “inactive”.

`C[C@H]1O[C@H](O[C@H]2[C@H](O)[C@@H](O)[C@@H](O[C@H]3[C@H](O)[C@@H](O)C(O)O[C@H]3CO)O[C@H]2CO)[C@H](O)[C@@H](O)[C@H]1N[C@H]1C=C(CO)[C@@H](O)[C@H](O)[C@@H]1O` (stereo not given in full): the Potency entry is “inactive”.

Turning to `C=C1C(O)C[C@H]2C(=C)CCC3[C@H](OC(=O)[C@]3(O)CO)[C@@H]12` (stereo not given in full), the Potency entry is “inactive”.

Turning to `NC1=NCCCC1`, the Potency entry is “inactive”.

Regarding `CC(=O)c1ccc(-c2cccs2)s1`, the Potency result was “inactive”.

For the compound `Cc1[nH]c(C=C2C(=O)Nc3ccccc32)c(C)c1CCC(=O)O`, the Potency was 21.7 µM (active).

Take `COc1c2c(cc3oc(CO[C@@H]4O[C@H](CO)[C@@H](O)[C@H](O)[C@H]4O)cc(=O)c13)O[C@H](C(C)(C)O)C2`: the Potency entry was “inactive”.

Take `CCCCC[C@H](O)/C=C/[C@H]1OC(O)C[C@H](O)[C@@H]1C/C=C\CC(=O)O` (stereo not given in full): the activity change, negative = lower viability is -0.195% [at 0.757 µM] (inactive).

Consider `COC1=CC(=O)CC(C)C12Oc1cc(OC)cc(OC)c1C2=O` (stereo not given), for which the Potency entry is “inactive”.

For `C=CC(C)(CCC=C(C)C)OC(=O)C(C)C` (stereo not given), the Potency entry was “inactive”.

For the compound `COc1c(C(O)CC(C)C)ccc2c1C(=O)OCc1cc(C)cc(O)c1O2` (stereo not given), the Potency result is “inactive”.

For the compound `C[C@@H]1CCCCCCCCCCC1=O`, the Potency result was “inactive”.

With `CCCCC/C=C\C/C=C\C/C=C\CCCCCCC(=O)O[C@H](COCCCCCCCCCCCCCCCC)COP(=O)([O-])OCC[N+](C)(C)C`, the activity change, negative = lower viability was 13.1% [at 5.82 µM] (inactive).

As for `CCNC(=O)[C@H]1O[C@@H](n2cnc3c(N)nc(NCCc4ccc(CCC(=O)O)cc4)nc32)[C@H](O)[C@@H]1O`, the Potency entry was “inactive”.

With `COc1cc2c(c(OC)c1OC)-c1c(cc3c(c1O)OCO3)C[C@@H](C)[C@@H](C)C2`, the Potency entry is “inactive”.

In the case of `COc1cc(=O)n(C)c2c(O)cccc12`, the Potency result was “inactive”.

With `CC1(C)CCC[C@]2(C)[C@H]3CC(=O)O[C@]3(C)CC[C@@H]12`, the Potency entry was “inactive”.

For the compound `CC(C)=CCc1c(-c2ccc(O)cc2O)oc2cc3c(c(O)c2c1=O)C=CC(C)(C)O3`, the Potency entry is “inactive”.

With `O=C1NC(=O)/C(=C/c2ccc3c(c2)OC(F)(F)O3)S1`, the Potency entry was “inactive”.

In the case of `COc1ccc(CCNC(=O)/C=C\c2ccccc2)cc1OC`, the Potency result was “inactive”.
